Our source for the binding signal values is article PMC5700166.

What all share (assay): protein-binding microarray (PBM); PBM: ~300 nM protein, 6 mM HEPES pH 7.8, 80 mM KCl, 0.5 mM EDTA, 0.5 mM EGTA, 6% glycerol, 35 ng/ul poly-dIdC, 1% milk, 1 h, room temperature; Ap Aiptasia and Nv Nematostella (sea anemones) / Co Capsaspora / Aq Amphimedon (sponge) / Dm Drosophila / Hu human; RHD is the Rel homology domain; high values mean tight binding
Settings in all cases: dsDNA, one strand shown

For assay [1], the target named is T1, GST-Ap-NF-kB RHD (Exaiptasia pallida (Aiptasia), UniProt A0A913YAJ5 2-422).
T1 sequence: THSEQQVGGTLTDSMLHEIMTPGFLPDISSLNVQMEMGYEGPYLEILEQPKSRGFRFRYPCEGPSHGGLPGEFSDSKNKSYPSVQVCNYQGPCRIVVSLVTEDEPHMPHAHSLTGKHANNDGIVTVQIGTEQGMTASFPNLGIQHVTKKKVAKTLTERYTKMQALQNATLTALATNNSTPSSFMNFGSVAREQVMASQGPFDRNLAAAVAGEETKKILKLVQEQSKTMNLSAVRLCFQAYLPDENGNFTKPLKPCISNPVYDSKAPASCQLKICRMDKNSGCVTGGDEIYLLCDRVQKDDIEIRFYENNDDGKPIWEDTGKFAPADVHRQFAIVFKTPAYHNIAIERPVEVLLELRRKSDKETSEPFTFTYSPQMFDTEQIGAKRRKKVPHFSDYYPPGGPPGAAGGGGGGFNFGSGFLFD

The target in assay [2] is T2, GST-Nv-NF-kB (Cys allele) (Nematostella vectensis, UniProt E5G601 2-411).
T2 sequence: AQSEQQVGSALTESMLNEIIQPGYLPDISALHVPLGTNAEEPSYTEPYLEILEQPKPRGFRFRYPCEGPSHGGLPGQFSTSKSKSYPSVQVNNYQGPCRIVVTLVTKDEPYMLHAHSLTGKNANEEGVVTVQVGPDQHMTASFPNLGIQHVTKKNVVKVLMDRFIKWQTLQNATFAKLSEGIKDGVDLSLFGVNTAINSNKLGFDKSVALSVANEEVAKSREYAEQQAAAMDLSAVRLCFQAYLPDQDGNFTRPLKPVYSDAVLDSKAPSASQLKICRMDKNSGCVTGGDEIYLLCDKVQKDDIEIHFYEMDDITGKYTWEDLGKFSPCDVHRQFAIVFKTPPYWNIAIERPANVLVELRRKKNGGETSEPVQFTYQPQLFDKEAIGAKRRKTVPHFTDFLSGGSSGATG

Assay [3] deals with T3, GST-Co-NF-kB (Capsaspora owczarzaki, UniProt F1ARL5 200-546).
T3 sequence: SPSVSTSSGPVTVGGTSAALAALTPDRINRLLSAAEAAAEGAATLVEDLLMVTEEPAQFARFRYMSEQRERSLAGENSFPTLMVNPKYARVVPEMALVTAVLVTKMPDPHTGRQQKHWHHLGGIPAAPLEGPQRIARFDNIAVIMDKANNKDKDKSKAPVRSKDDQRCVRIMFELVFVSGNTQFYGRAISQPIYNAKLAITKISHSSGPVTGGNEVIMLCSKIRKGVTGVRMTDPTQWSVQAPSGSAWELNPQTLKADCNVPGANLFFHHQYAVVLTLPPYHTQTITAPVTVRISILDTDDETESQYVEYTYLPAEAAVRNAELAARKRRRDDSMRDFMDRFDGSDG

The target of assay [4] is T4, GST-Dm-Relish (Drosophila melanogaster, UniProt Q94527 99-473).
T4 sequence: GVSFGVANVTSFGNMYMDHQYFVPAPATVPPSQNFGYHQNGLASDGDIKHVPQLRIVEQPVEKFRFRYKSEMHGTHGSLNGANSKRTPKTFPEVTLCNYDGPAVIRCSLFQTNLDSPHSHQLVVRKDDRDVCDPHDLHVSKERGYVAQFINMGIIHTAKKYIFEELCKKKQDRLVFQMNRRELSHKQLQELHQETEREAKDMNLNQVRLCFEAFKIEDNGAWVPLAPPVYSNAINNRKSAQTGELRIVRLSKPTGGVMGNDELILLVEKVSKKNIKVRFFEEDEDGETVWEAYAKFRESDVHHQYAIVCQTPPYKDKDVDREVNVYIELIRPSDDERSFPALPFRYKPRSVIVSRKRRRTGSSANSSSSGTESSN

Assay [5] addresses T5, GST-Aq-NF-kB (Amphimedon queenslandica, UniProt A9Y5G7 2-389).
T5 sequence: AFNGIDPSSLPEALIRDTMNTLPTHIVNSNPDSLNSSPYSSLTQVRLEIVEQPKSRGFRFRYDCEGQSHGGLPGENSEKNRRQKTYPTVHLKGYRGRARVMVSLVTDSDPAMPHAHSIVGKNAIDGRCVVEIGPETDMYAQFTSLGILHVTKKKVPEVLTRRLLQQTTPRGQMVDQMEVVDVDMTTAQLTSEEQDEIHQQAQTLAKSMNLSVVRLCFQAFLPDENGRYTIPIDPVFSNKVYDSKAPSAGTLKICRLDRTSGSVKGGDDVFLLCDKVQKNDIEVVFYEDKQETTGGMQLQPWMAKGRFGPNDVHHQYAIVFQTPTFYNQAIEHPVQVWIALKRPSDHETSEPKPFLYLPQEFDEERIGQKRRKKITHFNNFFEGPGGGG

Regarding “CCGATTAACATCAGGGGAAGGTATGATGTTAATCGGGTCTTGATTCGCTTGACGCTGCTG”, the binding signal in assay [1] worked out at 3.33 z-score; in assay [2] it was 4.71 z-score; in assay [3], 5.15 z-score; in assay [4] it was 2.58 z-score; in assay [5] it was 3.96 z-score.
For “CCGATTAACATCAGGGAGCCCCCTGATGTTAATCGGGTCTTGATTCGCTTGACGCTGCTG”, the binding signal in assay [1] worked out at 8.32 z-score; in assay [2] it was 4.79 z-score; in assay [3], 2.5 z-score; in assay [4] it was 9.12 z-score; in assay [5], 7.55 z-score.
Taken in the same sequence, the figures for “CCGATTAACATCAAATTCCCACTTGATGTTAATCGGGTCTTGATTCGCTTGACGCTGCTG” were 2.15 z-score, 4.13 z-score, 2.26 z-score, 4.38 z-score and 2.47 z-score.
The matching figures for “CCGATTAACATCAGGGGGCAAGATGATGTTAATCGGGTCTTGATTCGCTTGACGCTGCTG”: 2.07 z-score, 2.14 z-score, 2.69 z-score, 1.01 z-score and 2.76 z-score.
Turning to “CCGATTAACATCAGGGGATAAAATGATGTTAATCGGGTCTTGATTCGCTTGACGCTGCTG”, the binding signal in assay [1] is 4.6 z-score; in assay [2], 5.11 z-score; in assay [3] it was 7.5 z-score; in assay [4], 3.31 z-score; in assay [5] it was 4.05 z-score.
Taken in the same sequence, the figures for “CCGATTAACATCACATATACCCCTGATGTTAATCGGGTCTTGATTCGCTTGACGCTGCTG” were 3.26 z-score, 1.78 z-score, 4.3 z-score, 1.34 z-score and 2.28 z-score.
The matching figures for “CCGATTAACATCACTAAATTCCCTGATGTTAATCGGGTCTTGATTCGCTTGACGCTGCTG”: 3.8 z-score, 5.35 z-score, 4.15 z-score, 3.63 z-score and 4.56 z-score.
Take “CCGATTAACATCACCAAATTCCCTGATGTTAATCGGGTCTTGATTCGCTTGACGCTGCTG”: the binding signal in assay [1] turned out to be 4.1 z-score; in assay [2], 4.67 z-score; in assay [3], 3.82 z-score; in assay [4], 4.02 z-score; in assay [5], 4.03 z-score.
Turning to “CCGATTAACATCAGGGGAGCCCCTGATGTTAATCGGGTCTTGATTCGCTTGACGCTGCTG”, the binding signal is 8.45 z-score in assay [1]; 6.25 z-score in assay [2]; 3.64 z-score in assay [3]; 8.74 z-score in assay [4]; 8.27 z-score in assay [5].
The matching figures for “CCGATTAACATCAGGGATTCCCATGATGTTAATCGGGTCTTGATTCGCTTGACGCTGCTG”: 4.88 z-score, 4.61 z-score, 2.91 z-score, 10 z-score and 6.04 z-score.
In the case of “CCGATTAACATCACAAAAATCCCTGATGTTAATCGGGTCTTGATTCGCTTGACGCTGCTG”, the binding signal in assay [1] stood at 5.86 z-score; in assay [2], 6.11 z-score; in assay [3], 2.59 z-score; in assay [4], 8.17 z-score; in assay [5], 6.23 z-score.
The matching figures for “CCGATTAACATCAAACACCCCCCTGATGTTAATCGGGTCTTGATTCGCTTGACGCTGCTG”: 4.89 z-score, 4.54 z-score, 4.93 z-score, 5.5 z-score and 5.86 z-score.
Taken in the same sequence, the figures for “CCGATTAACATCAGGGGCACCCCTGATGTTAATCGGGTCTTGATTCGCTTGACGCTGCTG” were 5.17 z-score, 3.94 z-score, 2.5 z-score, 7.23 z-score and 7.19 z-score.
Taken in the same sequence, the figures for “CCGATTAACATCAGGACTACCCCTGATGTTAATCGGGTCTTGATTCGCTTGACGCTGCTG” were 3.7 z-score, 3.48 z-score, 1.83 z-score, 2.36 z-score and 6.48 z-score.
